Values joined by “and” are separate entries in the source; they are usually repeats but may differ in a detail not shown here. Identical values can stand only once. Inconclusive results are not listed. A call without a number means that no potency is given here. The source holds several records for some structures; these can differ, active in one and inactive in another. Active and inactive are the calls of the source. Unless noted, calls follow the shape of the dose curve; as a rule, active = well fitted curve in the direction sought with a large enough effect in the repeat runs; inconclusive = weak or mixed curves; inactive = no such curve, though single readings can be large; an effect the other way counts as inactive or inconclusive.
Legend:
[1] = target: Thyrotropin receptor (Homo sapiens) (UniProt P16473); test: qHTS assay to identify small molecule antagonists of the thyroid stimulating hormone receptor (TSHR) signaling pathway (AID 1259385; calls by dose curve; also: nearly all actives have a fitted effect of over 20% in size)
In short: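 TSHR-HEK293 cells (800/well) plated 18 h, then compounds with Ro20-1724 and TSH at 1.5 ng/mL final, 30 min at room temperature. cAMP quantified by HTRF (cAMP-d2/anti-cAMP-cryptate, 1 h); 15 concentrations in triplicate.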

[2] = qHTS assay to identify small molecule agonists of the estrogen receptor alpha (ER-alpha) signaling pathway in the presence of an antagonist - cell viability counter screen (AID 1259386);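 also: cells exposed to compounds for 22 h at 37 °C before the viability read; nearly all actives have a fitted effect of over 30% in size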; also: potency is read from the fitted curve at half-maximal effect
In short: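 Steps: 5-day stripped-FBS culture; seed and incubate 24hr; add ICI-182,780 (10.0nM final); pin 15-point compound titration; incubate 22hr at 37C; add CellTiter-Fluor at 21hr; read fluorescence.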

[3] = qHTS assay to identify small molecule antagonists of the progesterone receptor (PR) signaling pathway - cell viability counter screen (AID 1346798); also: series mostly up to about 92 µM; nearly all actives have a fitted effect of over 50% in size
In short: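 Measures cytotoxicity in parallel with the PR antagonist reporter read: HEK293T PR-UAS-bla cells get compound and R5020 for 16 hr, and remaining viable cells are quantified by CellTiter-Glo luminescence.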

[4] = qHTS assay to identify small molecule agonists of the progesterone receptor (PR) signaling pathway - cell viability counter screen (AID 1346799; calls by dose curve; also: nearly all actives have a fitted effect of over 45% in size; also: potency is read from the fitted curve at half-maximal effect)
In short: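 Using the same plates as the PR reporter screen, HEK293T PR-UAS-bla cells received compounds for 16 hr at 37C and were then lysed with CellTiter-Glo; luminescence was read 30 min later at room temperature.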

[5] = qHTS assay to identify small molecule antagonists of the TGF-beta/Smad signaling pathway - cell viability counter screen (AID 1346824); also: nearly all actives have a fitted effect of over 50% in size
In short: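 SBE-bla HEK 293T cells, incubated overnight, then compound plus 0.25 ng/mL TGF-beta1 (stock added) for 5 hr at 37 C. Viability was read in the same wells by CellTiter-Glo luminescence after 30 min at room temperature.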

[6] = qHTS assay to identify small molecule agonists of the TGF-beta/Smad signaling pathway - cell viability counter screen (AID 1346829); also: top concentration of the series differs between compounds; nearly all actives have a fitted effect of over 45% in size
In short: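 Cytotoxicity counter screen: CellTiter-Glo luminescence (30 min, room temperature) measured in the SBE-bla HEK 293T reporter wells after 5 hr compound treatment at 37 C and the 2 hr substrate step.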

[7] = qHTS assay to identify small molecule agonists of the TGF-beta/Smad signaling pathway (AID 1346859; active = well fitted activation curve with a large enough effect in the signal ratio in the repeat runs, not every such curve was filed as active; the % refers to the signal ratio; also: series mostly up to about 77 µM)
In short: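 Beta-lactamase reporter activity downstream of Smad binding elements was measured in stably transfected HEK 293T cells; compounds were incubated for 5 hr, substrate for 2 hr at room temperature.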

[8] = target: Thyrotropin-releasing hormone receptor (Homo sapiens) (UniProt P34981); test: qHTS assay to identify small molecule antagonists of the thyrotropin-releasing hormone receptor (TRHR) signaling pathway (AID 1346877; active = well fitted inhibition curve with a large enough effect in the repeat runs, not every such curve was filed as active; also: potency is read from the fitted curve at half-maximal effect)
In short: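 Human TRHR in HEK293 cells; inhibition of the intracellular calcium rise triggered by 1 nM TRH was followed by fluorescence over 3 min. Compounds were run at 15 concentrations, three replicates each.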

[9] = target: Thyrotropin-releasing hormone receptor (Homo sapiens) (UniProt P34981); test: qHTS assay to identify small molecule agonists of the thyrotropin-releasing hormone receptor (TRHR) signaling pathway (AID 1346891; calls by dose curve; also: potency is read from the fitted curve at half-maximal effect;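 as to activation: HEK293 cells expressing TRHR with calcium dye readout; series mostly up to about 58 µM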)
In short: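 Overnight-plated (18 h, 37 °C, 5% CO2) TRHR-Hek293 cells; 2 h calcium dye at 37 °C; compound in DMSO; 3-min kinetic fluorescence read.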

[10] = Human pregnane X receptor (PXR) small molecule agonists, qHTS cell viability counter screen (AID 1346977); also: nearly all actives have a fitted effect of over 50% in size; also: potency is read from the fitted curve at half-maximal effect
In short: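 After a 5hr pre-incubation, PXR-Luc HepG2 cells received compounds plus positive control in DMSO and were kept 24hr at 37C. Cell viability was quantified by fluorescence from CellTiter-Fluor added for the final hour.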

[11] = Caspase-3/7 induction in HepG2 cells by small molecules, qHTS assay (AID 1346978); also: nearly all actives have a fitted effect of over 15% in size
In short: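 Wild-type HepG2 cells, 2,000/well, settled 5 hr at 37 C and 5% CO2, then compound-treated for 17 hr; caspase-3/7 activity read by luminescent Caspase-Glo 3/7 after 30 min at room temperature.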

[12] = Caspase-3/7 induction in CHO-K1 cells by small molecules, qHTS cell viability counter screen (AID 1346979); also: nearly all actives have a fitted effect of over 35% in size; also: potency is read from the fitted curve at half-maximal effect
In short: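 Multiplexed with Caspase-Glo 3/7 in CHO-K1 cells, this counter screen added CellTiter-Fluor after 16hr of compound exposure and recorded fluorescence 1hr later.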

[13] = Caspase-3/7 induction in CHO-K1 cells by small molecules, qHTS assay (AID 1346980); also: nearly all actives have a fitted effect of over 15% in size
In short: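 Wild-type CHO-K1 cells exposed to compounds for 17hr at 37 C, 5% CO2. Caspase-3/7 activity then measured by Caspase-Glo 3/7 luminescence after 30min at room temperature.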

[14] = Caspase-3/7 induction in HepG2 cells by small molecules, qHTS cell viability counter screen (AID 1346981); also: nearly all actives have a fitted effect of over 30% in size; also: potency is read from the fitted curve at half-maximal effect
In short: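 The parent HepG2 line is plated at 2,000 cells per well and rested 5 hr before compound pinning from DMSO stocks. Following a 16-hr treatment at 37 C, a fluorogenic live-cell substrate (CellTiter-Fluor) reports viability after 1 hr.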

[15] = target: Progesterone receptor (Homo sapiens) (UniProt P06401); test: qHTS assay to identify small molecule antagonists of the progesterone receptor (PR) signaling pathway (AID 1346795; active = well fitted inhibition curve with a large enough effect in the signal ratio in the repeat runs, not every such curve was filed as active; the % refers to the signal ratio; also: potency is read from the fitted curve at half-maximal effect)
In short: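 Screening used a GripTite HEK293T line with PR-responsive UAS-beta-lactamase. Cells were challenged with compound in the presence of 1 nM R5020 final for 16 hr at 37C; B/G FRET substrate, 2 hr room temperature, fluorescence.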

[16] = target: Nuclear receptor subfamily 1 group I member 2 (Homo sapiens) (UniProt O75469); test: Human pregnane X receptor (PXR) small molecule agonists, qHTS assay (AID 1346982); also: nearly all actives have a fitted effect of over 35% in size; also: potency is read from the fitted curve at half-maximal effect
In short: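 After plating in 5% charcoal-stripped FBS and a 5 hr rest, PXR-Luc HepG2 cells received compounds in DMSO. Following 24 hr at 37 C, ONE-Glo was added and light output read.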

[17] = target: Progesterone receptor (Homo sapiens) (UniProt P06401); test: qHTS assay to identify small molecule agonists of the progesterone receptor (PR) signaling pathway (AID 1346784; calls by dose curve; also: nearly all actives have a fitted effect of over 30% in size)
In short: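 Seed PR-UAS-bla HEK 293T cells (2% charcoal-stripped FBS), incubate 6 hr at 37C; add compounds in DMSO, 16 hr at 37C; add LiveBLAzer B/G substrate, 2 hr RT; read fluorescence intensity.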

[18] = target: Nuclear receptor subfamily 1 group I member 2 (Rattus norvegicus) (UniProt Q9R1A7); test: Rat pregnane X receptor (rPXR) activation by small molecules, qHTS assay (AID 1346983); conditions: rPXR luciferase reporter cells, One-Glo luminescence, 24 h; stronger effect = higher value; also: nearly all actives have a fitted effect of over 20% in size
In short: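 Cell-based rPXR activation assay: rPXR cells, 2,000 per well, rested 5hr at 37 C, then exposed to compounds in DMSO for 24 hr at 37 C. Luciferase activity read by One-Glo luminescence after 30 min at room temperature.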

[19] = target: Nuclear receptor subfamily 1 group I member 2 (Homo sapiens) (UniProt O75469); test: CYP3A4 induction through human pregnane X receptor (PXR) by small molecules, qHTS assay (AID 1346984); also: nearly all actives have a fitted effect of over 40% in size
In short: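 Human PXR activation is tracked via CYP3A4 promoter-luciferase in DPX-2 (HepG2) cells. Compounds treat cells for 24hr at 37C, and luminescence is read after One-Glo.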

[20] = target: Nuclear receptor subfamily 1 group I member 2 (Homo sapiens) (UniProt O75469); test: Human pregnane X receptor (PXR) activation by small molecules, qHTS assay (AID 1346985); also: nearly all actives have a fitted effect of over 40% in size
In short: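 DPX-2 cells (HepG2 co-transfected with a PXR response element and a CYP3A4-promoter luciferase construct) were seeded at 2,000 per well, rested 5 hr at 37C, then exposed to DMSO-dissolved compounds for 24 hr. Activation was read as luciferase luminescence.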

Progesterone receptor (Homo sapiens), sequence (P06401 whole entry, looked up): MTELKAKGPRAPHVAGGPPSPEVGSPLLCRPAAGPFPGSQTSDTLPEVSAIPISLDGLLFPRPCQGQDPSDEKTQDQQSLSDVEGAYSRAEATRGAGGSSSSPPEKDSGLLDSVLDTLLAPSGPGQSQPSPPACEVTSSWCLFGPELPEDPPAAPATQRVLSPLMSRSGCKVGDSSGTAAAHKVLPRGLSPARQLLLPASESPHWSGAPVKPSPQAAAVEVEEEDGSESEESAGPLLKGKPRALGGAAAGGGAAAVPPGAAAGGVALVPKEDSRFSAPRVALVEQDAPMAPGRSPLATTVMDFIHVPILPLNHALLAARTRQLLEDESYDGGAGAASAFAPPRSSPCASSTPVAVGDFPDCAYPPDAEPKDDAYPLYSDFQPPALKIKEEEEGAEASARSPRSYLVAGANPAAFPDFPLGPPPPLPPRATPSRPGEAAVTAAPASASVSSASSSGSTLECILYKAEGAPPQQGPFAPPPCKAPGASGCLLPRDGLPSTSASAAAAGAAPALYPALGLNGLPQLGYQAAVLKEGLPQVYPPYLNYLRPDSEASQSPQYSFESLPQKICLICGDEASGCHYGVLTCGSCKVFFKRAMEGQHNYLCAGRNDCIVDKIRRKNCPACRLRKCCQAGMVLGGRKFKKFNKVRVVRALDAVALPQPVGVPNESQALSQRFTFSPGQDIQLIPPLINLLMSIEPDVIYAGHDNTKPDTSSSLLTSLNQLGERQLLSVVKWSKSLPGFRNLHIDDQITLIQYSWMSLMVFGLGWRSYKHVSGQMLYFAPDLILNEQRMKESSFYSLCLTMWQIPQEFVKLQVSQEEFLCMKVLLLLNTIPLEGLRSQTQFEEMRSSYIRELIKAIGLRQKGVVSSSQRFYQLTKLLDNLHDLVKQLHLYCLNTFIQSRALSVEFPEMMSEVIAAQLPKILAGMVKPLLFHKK
Thyrotropin receptor (Homo sapiens), sequence (P16473 whole entry, looked up): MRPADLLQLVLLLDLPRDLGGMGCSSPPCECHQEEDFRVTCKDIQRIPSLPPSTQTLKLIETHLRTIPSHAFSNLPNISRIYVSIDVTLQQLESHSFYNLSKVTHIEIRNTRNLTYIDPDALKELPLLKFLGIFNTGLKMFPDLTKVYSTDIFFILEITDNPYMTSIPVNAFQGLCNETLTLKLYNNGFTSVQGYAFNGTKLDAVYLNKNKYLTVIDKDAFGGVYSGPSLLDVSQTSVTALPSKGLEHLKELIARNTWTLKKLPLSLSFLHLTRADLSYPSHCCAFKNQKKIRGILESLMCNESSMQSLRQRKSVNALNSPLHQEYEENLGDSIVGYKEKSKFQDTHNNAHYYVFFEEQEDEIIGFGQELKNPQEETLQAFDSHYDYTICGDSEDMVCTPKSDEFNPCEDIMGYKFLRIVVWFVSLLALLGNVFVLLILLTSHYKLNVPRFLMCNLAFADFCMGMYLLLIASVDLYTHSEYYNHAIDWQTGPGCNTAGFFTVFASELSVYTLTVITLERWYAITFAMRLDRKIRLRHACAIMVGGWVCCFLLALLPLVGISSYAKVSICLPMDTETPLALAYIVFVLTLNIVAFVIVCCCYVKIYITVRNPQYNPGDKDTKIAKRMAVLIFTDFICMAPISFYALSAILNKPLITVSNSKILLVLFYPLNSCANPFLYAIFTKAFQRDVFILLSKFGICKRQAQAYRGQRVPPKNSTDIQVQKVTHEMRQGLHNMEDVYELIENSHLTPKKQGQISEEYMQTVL
Thyrotropin-releasing hormone receptor (Homo sapiens), sequence (P34981 whole entry, looked up): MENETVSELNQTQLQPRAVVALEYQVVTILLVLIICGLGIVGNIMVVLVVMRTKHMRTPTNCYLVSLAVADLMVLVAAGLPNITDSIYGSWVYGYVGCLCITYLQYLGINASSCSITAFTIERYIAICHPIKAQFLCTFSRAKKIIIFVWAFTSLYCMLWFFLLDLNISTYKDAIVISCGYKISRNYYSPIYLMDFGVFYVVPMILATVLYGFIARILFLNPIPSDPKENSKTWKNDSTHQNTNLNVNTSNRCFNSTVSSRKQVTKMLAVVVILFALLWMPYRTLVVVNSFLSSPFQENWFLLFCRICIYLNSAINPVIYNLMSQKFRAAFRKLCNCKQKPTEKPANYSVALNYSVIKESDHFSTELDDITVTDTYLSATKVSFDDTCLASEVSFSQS
Nuclear receptor subfamily 1 group I member 2 (Homo sapiens), sequence (O75469 whole entry, looked up): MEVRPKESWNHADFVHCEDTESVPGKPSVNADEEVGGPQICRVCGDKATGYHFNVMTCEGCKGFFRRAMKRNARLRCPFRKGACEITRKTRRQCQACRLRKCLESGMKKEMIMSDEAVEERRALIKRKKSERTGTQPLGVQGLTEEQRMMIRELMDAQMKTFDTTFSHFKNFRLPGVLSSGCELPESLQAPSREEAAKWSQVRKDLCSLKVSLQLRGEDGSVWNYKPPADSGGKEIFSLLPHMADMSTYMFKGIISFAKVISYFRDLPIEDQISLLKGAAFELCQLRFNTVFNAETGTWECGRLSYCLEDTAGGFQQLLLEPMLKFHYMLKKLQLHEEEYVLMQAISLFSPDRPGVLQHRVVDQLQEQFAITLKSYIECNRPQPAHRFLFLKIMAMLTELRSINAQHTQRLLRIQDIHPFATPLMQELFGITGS
Nuclear receptor subfamily 1 group I member 2 (Rattus norvegicus), sequence (Q9R1A7 whole entry, looked up): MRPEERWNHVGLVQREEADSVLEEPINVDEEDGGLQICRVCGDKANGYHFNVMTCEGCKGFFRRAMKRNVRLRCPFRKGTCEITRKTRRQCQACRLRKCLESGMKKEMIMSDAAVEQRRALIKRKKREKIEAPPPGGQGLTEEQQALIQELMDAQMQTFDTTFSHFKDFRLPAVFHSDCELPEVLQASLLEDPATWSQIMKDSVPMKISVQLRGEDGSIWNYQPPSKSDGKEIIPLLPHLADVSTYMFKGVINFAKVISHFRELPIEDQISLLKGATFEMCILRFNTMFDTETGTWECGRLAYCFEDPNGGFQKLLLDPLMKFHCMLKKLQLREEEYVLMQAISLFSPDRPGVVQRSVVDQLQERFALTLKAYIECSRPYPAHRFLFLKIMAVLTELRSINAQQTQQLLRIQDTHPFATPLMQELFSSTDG

| SMILES | outcome [1] | Potency [2] | Potency [3] | Potency [4] | Potency [5] | Potency [6] | outcome [7] | Potency [8] | Potency [9] | Potency [10] | Potency [11] | Potency [12] | Potency [13] | Potency [14] | Potency [15] | Potency [16] | Potency [17] | max activation [18] | outcome [19] | outcome [20] |
| --- | --- | --- | --- | --- | --- | --- | --- | --- | --- | --- | --- | --- | --- | --- | --- | --- | --- | --- | --- | --- |
| ClC1C(Cl)C(Cl)C(Cl)C(Cl)C1Cl (stereo not drawn) | inactive | inactive | inactive | inactive | inactive | inactive | inactive | inactive | inactive | inactive | inactive | inactive | inactive | inactive |  |  |  |  |  |  |
| Cc1c(COC(=O)[C@@H]2[C@H](/C=C(\Cl)C(F)(F)F)C2(C)C)cccc1-c1ccccc1 | inactive | inactive |  | inactive and 54.3 µM (active) | inactive | inactive | inactive |  |  | inactive | inactive | 43.1 µM (active) | inactive | inactive | inactive | 26.7 µM (active) and inactive |  |  |  |  |
| CC(C)(c1cc(Cl)c(O)c(Cl)c1)c1cc(Cl)c(O)c(Cl)c1 | inactive | inactive | inactive | inactive | inactive | inactive | inactive | 30.1 µM (active) | 34.7 µM (active) |  | inactive |  | inactive | inactive |  |  |  |  |  |  |
| CCC(C)c1cc([N+](=O)[O-])cc([N+](=O)[O-])c1O (stereo not drawn) | inactive | inactive and 24.3 µM (active) | inactive | inactive | inactive | inactive | inactive |  |  | inactive and 8.63 µM (active) | inactive | inactive and 15.4 µM (active) | inactive | inactive and 17.2 µM (active) |  | inactive and 27.3 µM (active) |  |  |  |  |
| Nn1cnnc1 | inactive |  | inactive | inactive | inactive | inactive | inactive | inactive | inactive | inactive | inactive | inactive | inactive | inactive |  | inactive | inactive |  |  |  |
| CCCCCCCCCCCOC(=O)c1ccccc1C(=O)OCCCCCCCCCCC | inactive | inactive | inactive | inactive | inactive | inactive | inactive | inactive |  | inactive | inactive | inactive | inactive | inactive | inactive | inactive |  |  |  |  |
| COP(=O)(OC)OC | inactive | inactive | inactive | inactive | inactive | inactive | inactive | inactive |  | 44.7 µM (active) and inactive | inactive | 30.9 µM (active) and inactive | inactive | inactive |  | 61.6 µM (active) and inactive |  |  |  |  |
| COP(=S)(OC)Oc1ccc([N+](=O)[O-])cc1 | inactive |  | inactive | inactive | inactive | inactive | inactive | inactive | inactive | inactive | inactive | 68.7 µM (active) and inactive | inactive | inactive | inactive and 24.3 µM (active) |  | inactive |  |  |  |
| Oc1cc(Cl)c(Cl)cc1Cl | inactive | inactive | inactive |  | inactive | inactive | inactive | inactive | inactive | inactive | inactive |  | inactive | inactive | 60.6 µM (active) and inactive and 54.5 µM (active) | 60.6 µM (active) |  | -1.86% (inactive) | inactive | inactive |
